Most compounds without a hit are left out; they make up all but 13% or so of the library.
USP30 inh: blocks human USP30 ubiquitin-rhodamine cleavage | Q70CQ3 | purified USP30, Ub-rhodamine cleavage fluorescence | inhibition, % at 25 µM | hit rate 5.3% among 47,000 | AID 1645860
OTUD3 inh: inhibitors of human OTUD3 deubiquitinase. inhibition, % at 25 µM. purified OTUD3, Ub-rhodamine fluorescence, 2 h. hit rate 0.7% among 47,000
USP8 block: inhibitors of human USP8 deubiquitinase; inhibition, % at 20 µM; hit rate 4.2% among 47,000; purified USP8, Ub-rhodamine cleavage fluorescence, 30 min; P40818
USP28 inh: inhibitors of human USP28 deubiquitinase; Q96RU2; purified USP28, Ub-rhodamine cleavage fluorescence, 30 min; inhibition, % at 25 µM; hit rate 3% among 47,000; AID 1645857
USP17 inh: blocks human USP17 ubiquitin-rhodamine cleavage; AID 1645855; inhibition, % at 50 µM; A8MUK1; hit rate 6.5% among 47,000; purified USP17, Ub-rhodamine cleavage fluorescence, 3 h
Target sequence (A8MUK1 whole entry, looked up): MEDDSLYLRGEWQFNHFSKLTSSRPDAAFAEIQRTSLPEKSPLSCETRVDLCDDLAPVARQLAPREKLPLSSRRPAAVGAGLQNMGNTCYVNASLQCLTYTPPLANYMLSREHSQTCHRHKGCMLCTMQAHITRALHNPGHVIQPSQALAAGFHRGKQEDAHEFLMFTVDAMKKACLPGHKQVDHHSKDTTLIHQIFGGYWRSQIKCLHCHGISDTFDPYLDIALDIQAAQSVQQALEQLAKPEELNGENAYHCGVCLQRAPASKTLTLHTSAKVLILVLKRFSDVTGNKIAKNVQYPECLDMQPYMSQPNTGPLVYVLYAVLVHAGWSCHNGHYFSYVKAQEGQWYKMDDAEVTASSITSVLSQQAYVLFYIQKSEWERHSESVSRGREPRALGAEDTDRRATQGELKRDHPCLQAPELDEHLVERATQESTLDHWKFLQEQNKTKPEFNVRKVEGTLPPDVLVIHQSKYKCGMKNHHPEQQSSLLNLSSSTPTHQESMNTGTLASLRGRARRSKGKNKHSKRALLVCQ
The depositor's hits bear a star; i = inactive; nt = not tested or not shown. Cut-off read from the data, not from the text of the source: active = inhibition above about 30%; inactive = the rest.

SMILES	USP30 inh	OTUD3 inh	USP8 block	USP28 inh	USP17 inh
COc1cc(NC(=O)Nc2ccc(-c3nnc(-c4ccccc4)o3)cc2)cc(OC)c1OC	0	-1	-14	-4	9
Cc1cccc(NC(=O)CSc2nnc(N)n2-c2ccccc2)c1	20	15	1	6	9
CCCn1c(=O)c2cc(C(=O)NCc3ccccc3C)nn2c2ccccc21	23	7	0	9	1
CN(C)C(=O)[C@@H]1C[C@@H]2CN(C(=O)Nc3ccccc3)CCN2[C@@]12C(=O)Nc1ccccc12	9	4	2	-2	5
O=C(c1csc2c1CCCC2)N1CCN(C(c2ccccc2)c2ccccc2)CC1	31*	13	3	3	2
Cc1ccc(S(=O)(=O)Nc2ccc(-c3ccc(N4CCN(C)CC4)nn3)cc2)cc1	14	3	18	2	17
CCn1c(=O)c(NC(=O)c2ccccc2)c2n(c1=O)CCCCC2	16	-5	6	-3	0
O=C(COC(=O)CCCc1c[nH]c2ccccc12)Nc1ccc2c(c1)OCO2	-22	2	-84	40*	12
CSCCC(NC(=O)c1cccs1)c1nnc2ccccn12 (configuration not stated)	-1	-3	1	0	-1
COc1ccccc1NS(=O)(=O)c1ccc2c(c1)OCC(=O)N2	16	3	11	10	4
CCOC(=O)c1ccc(NC(=O)CSc2nnc(CNC(=O)c3ccccc3F)o2)cc1	10	10	1	4	20
CN(C)CCCN(C(=O)c1ccco1)c1nc2ccc(F)cc2s1	4	3	2	8	3
COCCn1c(=O)[nH]c(=O)c2c3c(cnc21)C(=O)CC(c1ccc(F)cc1)C3 (configuration not stated)	-208	-5	68*	-33	-28
CC(OC(=O)c1ccc(N(C)C)cc1)C(=O)NC1CCCC1 (configuration not stated)	16	15	29	14	17
Cc1nc(Nc2c3ccccc3nc3ccccc23)sc1C	i	-193	-270	-295	-183
CCN1C(=O)[C@H]2CN(C(C)=O)C[C@H]2C12CCN(C(=O)Nc1ccc(Cl)cc1)CC2	-16	-19	8	2	-11
O=C(NC1CC1)c1cc(-c2ccco2)nc2onc(-c3ccccc3)c12	-131	-3	1	-9	31*
Cc1nc(N2CCOCC2)ncc1-c1cc(=O)[nH]c(N2CCC(C)CC2)n1	27	11	9	10	6
COc1ccccc1OCC(=O)Nc1ccc2c(c1)CN(C(=O)c1ccco1)CC2	22	10	5	36*	33*
O=S(=O)(Nc1cccc(S(=O)(=O)N2CCCCC2)c1)c1ccc2c(c1)OCCCO2	-72	12	15	11	6
O=C(COc1ccc2c(-c3ccccc3)cc(=O)oc2c1)Nc1cccnc1	68*	14	28	19	20
NC(=O)c1cccc(OCCOc2ccccc2)c1	49*	0	4	15	24
Cc1nn(-c2ccccc2)c2c1c(C)c(CCC(=O)NCc1ccc(F)cc1)c(=O)n2C	21	7	-4	0	37*
Cc1cccc2nc(C(=O)N3C[C@@H](O)[C@H](N4CCOCC4)C3)cn12	9	0	-4	2	-4
Cc1ccccc1Cn1c(=O)n(Cc2ccc(C(=O)NC3CCN(Cc4ccccc4)CC3)cc2)c(=O)c2ccccc21	29	9	20	17	17
SMILES	USP30 inh	OTUD3 inh	USP8 block	USP28 inh	USP17 inh
COc1ccc(Oc2nc(F)c(Cl)c3c2N(CC2CCCO2)CCS3(=O)=O)cc1 (configuration not stated)	-51	6	69*	17	33*
c1ccc(CNc2nn3c(-c4ccncc4)cnc3s2)cc1	21	5	-3	2	51*
CCCC(C)NC(=O)COC(=O)c1cc(-c2ccc(Cl)cc2)nc2ccccc12 (configuration not stated)	-15	3	12	8	11
COc1ccc(C(=O)NC2CC2)cc1OC1CCN(Cc2ccc3nonc3c2)CC1	-20	-17	-4	-6	-6
Cc1[nH]nc(NC(=O)C2COc3ccccc3O2)c1-c1ccccc1 (configuration not stated)	25	37*	47*	53*	39*
O=C1COc2ccccc2C/C=C/CC2(CCN(S(=O)(=O)N3CCCC3)CC2)CN1	16	8	12	5	8
COc1ccccc1NC(=O)c1cc(Br)cc(Cc2ccccc2)c1O	13	16	49*	15	25
Cn1c(COc2cccc3cccnc23)nnc1SCC(=O)c1ccc(Cl)cc1Cl	-1	-14	58*	37*	15
CCN[C@H]1C[C@@H](c2ccccc2)OC2(CCN(Cc3cn(C)nc3C)CC2)C1	14	13	-13	9	31*
O=C(COC(=O)C(Cc1c[nH]c2ccccc12)NC(=O)c1ccccc1Cl)c1ccc([N+](=O)[O-])cc1 (configuration not stated)	38*	0	-107	13	17
O=C(Nc1cccc(C(F)(F)F)c1)c1ccc2c(c1)SC1=NS(=O)(=O)CCN12	-4	0	0	2	35*
COc1cccc(NC(=O)CCc2c(C)nn(-c3cc(N4CCCCC4)ncn3)c2C)c1	9	-3	-25	68*	0
Fc1ccccc1CN1CC[C@H](c2nnc(-c3ccncc3)o2)C1	-6	0	-4	6	-2
COc1ccc2oc(C(=O)Nc3ccc4ccccc4n3)c(C)c2c1	-76	-5	-12	-11	32*
O=C(NCc1ccco1)c1ccc(Oc2cc(Cl)cc(Cl)c2)o1	nt	2	10	nt	37*
O=C(COC(=O)c1ccc2ncsc2c1)c1ccc2c(c1)OCCO2	-41	-7	-8	31*	-11
CC(NC(=O)c1cccnc1)c1nc(-c2ccccc2)no1 (configuration not stated)	0	5	1	0	8
c1ccc(C(NCc2ccc3c(c2)OCO3)c2ccccc2)cc1	12	21	16	18	13
O=C(c1ccccc1)c1c(-c2ccccc2)oc2ccc(NS(=O)(=O)c3ccc(Cl)cc3)cc12	26	10	23	25	10
O=C(COC(=O)c1ccc(CN2CCCC2=O)cc1)c1ccc2c(c1)OCCO2	-25	-5	-22	90*	9
COc1ccc(NC(=O)Cn2c(=O)n(CCCC(=O)NC3CCCC3)c(=O)c3cc(Cl)ccc32)cc1	-5	-17	-9	-22	-4
O=C(CSc1nnc(CNC(=O)c2ccccc2F)o1)Nc1ccc(OC(F)(F)F)cc1	32*	-1	6	9	63*
CCOc1ccc(Nc2cc(C(=O)NCCC3=CCCCC3)c3ccccc3n2)cc1	32*	16	25	15	44*
COc1ccc(C)cc1NC(=O)CCn1cnc2ccccc2c1=O	0	11	7	3	-6
